Data as given in PubChem BioAssay AID540259 (Broad Institute, 2011).
Measured potencies and affinities stand elsewhere. Activity calls are given as the source filed them.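 The calls were made as follows: active = cell killing, meaning signal decrease, with fitted half-maximal dose at or below ten times the top valid tested dose; inconclusive = poor fit, or flat curve with 30 to 70% signal loss; inactive = the rest.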

Assay: HeLa cell cytotoxicity, dose response, cytotoxicity control for MITF activator project, CellTiter-Glo luminescence, cherry-pick samples (AID 540259)
Conditions: HeLa viability, CellTiter-Glo ATP luminescence, 24 h; series mostly up to 35 µM

SMILES	outcome
C=CCNC(=O)c1ccc2nc(Cc3ccc(OC)cc3)oc2c1	inactive
CCc1nc2oc3ccccc3c(=O)c2cc1C(=O)OC	inactive
Cn1c(NC(=O)CCC2CCCCC2)cc(=O)n(C)c1=O	inactive
Cc1ccc(N(O)C(=O)NCCCCNC(=O)N(O)c2ccc(C)cc2)cc1	inactive
COc1ccc(-c2csc(N(C)C(=O)c3cccs3)n2)cc1	inactive
CCc1nnc(NS(=O)(=O)c2ccc(NC(=O)c3cccc(Cl)c3)cc2)s1	inactive
Cc1ccn2cc(-c3cccc(NS(C)(=O)=O)c3)nc2c1	inactive
O=C(O)c1ccc(-c2nc(-c3ccc(Cl)cc3)cs2)cc1	inactive
CCN(CC)C(=O)CCc1nnc(Cc2cccc(C(F)(F)F)c2)o1	inactive
CC(=O)NCCC1CCCCN1C(=O)c1cc(COc2cc(C)ccc2C)on1 (configuration not stated)	inactive
O=C(Nc1ccc(C(F)(F)F)cc1)c1ccccc1	inactive
CCCc1ccc(C(=O)NNc2ccccc2F)cc1	inactive
Cc1cccc(Nc2nc3c(s2)CCCC3)c1	inactive
COc1ccc(C(=O)c2ccc(CC#N)s2)cc1	inactive
Oc1[nH]c2ccccc2c1C=Nc1ccccc1	inactive
Nc1ccc(Oc2cc(N)cc(Oc3ccccc3)c2)cc1	inactive
Fc1ccccc1Nc1nc2ccccc2o1	inactive
Cc1cc(C)c(NN=c2c(=O)c3ccccc3c2=O)c(C)c1	inactive
O=C(CCCc1ccccc1)c1ccccc1	inactive

SMILES	outcome
O=C(O)c1ccc(/C=C/c2ccc3cccc(O)c3n2)cc1	inactive
Cc1ccc(N2C(=O)S/C(=C/c3cn(C)c4ccccc34)C2=O)cc1	inactive
COc1ccc(-c2nnc(SCc3ccccc3)n2N)cc1	inactive
Cc1ccc2cc(/C=N/Nc3ccc(C(=O)O)cc3)c(Cl)nc2c1	inactive
CC(C)CNC(=O)C1CCN(Cc2ccc(OCc3ccccc3)cc2)CC1	inactive
CSc1ccccc1OCc1cc(C(=O)N[C@H]2CCCCNC2=O)no1	inactive
Brc1ccccc1-n1nnc(-c2nccs2)n1	inactive
O=C(Nc1ccc(F)cc1Cl)c1ccc2c(=O)n3c(nc2c1)CCC3	inactive
COc1ccc(NC(=O)c2ccc3c(c2)OCO3)cc1Cl	inactive
Cn1cc(Br)c(C(=O)N/N=C/c2cc3c(cc2Cl)OCO3)n1	inactive
Clc1ccc(-c2cc(CSc3ccccc3)on2)cc1	inactive
CCc1ccc(C(=O)N/N=C(\C)c2cccnc2)s1	inactive
N#C/C(=N\Nc1ccccc1F)C(=N)N1CCCCC1	inactive
COc1ccc(-n2nc(C(=O)NCC(=O)N3CCN(c4ccccc4)CC3)c3ccccc3c2=O)c(OC)c1	inactive
COc1ccc(/C=C2\OC(=O)c3c(OC)cccc32)cc1OC	inactive
COc1ccc2oc(=O)c(C(=O)N3CCN(c4ccccc4C)CC3)cc2c1	inactive
CCC(C)NC(=O)c1cc(-c2ccc(OC)cc2)on1 (configuration not stated)	inactive
CCC(=O)Nc1sc(C(=O)Nc2ccccc2F)c(C)c1C(=O)OC	inactive
